Assay results from PubChem BioAssay (Tox21).
Inconclusive results are not listed. Entries that show only a call come without a potency. Active and inactive are the calls of the source. Unless noted, calls come from the whole dose curve; as a rule, active = well fitted curve in the direction sought with a large enough effect in the repeat runs; inconclusive = weak or mixed curves; inactive = no such curve, though single readings can be large; an effect the other way counts as inactive or inconclusive.

Key:
[1] = qHTS assay to identify small molecule that activate the aryl hydrocarbon receptor (AhR) signaling pathway - cell viability counter screen (AID 743086);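 note: HepG2 liver cells carrying the AhR DRE luciferase reporter; series mostly up to about 70 µM; nearly all actives have a fitted effect of over 45% in size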
Outline: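 Cytotoxicity counter screen: CellTiter-Fluor signal (30 min, 37 C) in 4000 HepG2 cells/well carrying the DRE-luciferase reporter, following 24 h compound exposure at 37 C.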

[2] = biological target: Peroxisome proliferator-activated receptor gamma (Homo sapiens) (UniProt P37231); test: qHTS assay to identify small molecule agonists of the peroxisome proliferator-activated receptor gamma (PPARg) signaling pathway (AID 743094; active = well fitted activation curve with a large enough effect in the signal ratio in the repeat runs, not every such curve was filed as active; the % refers to the signal ratio)
Peroxisome proliferator-activated receptor gamma (Homo sapiens), sequence (P37231 whole entry, looked up): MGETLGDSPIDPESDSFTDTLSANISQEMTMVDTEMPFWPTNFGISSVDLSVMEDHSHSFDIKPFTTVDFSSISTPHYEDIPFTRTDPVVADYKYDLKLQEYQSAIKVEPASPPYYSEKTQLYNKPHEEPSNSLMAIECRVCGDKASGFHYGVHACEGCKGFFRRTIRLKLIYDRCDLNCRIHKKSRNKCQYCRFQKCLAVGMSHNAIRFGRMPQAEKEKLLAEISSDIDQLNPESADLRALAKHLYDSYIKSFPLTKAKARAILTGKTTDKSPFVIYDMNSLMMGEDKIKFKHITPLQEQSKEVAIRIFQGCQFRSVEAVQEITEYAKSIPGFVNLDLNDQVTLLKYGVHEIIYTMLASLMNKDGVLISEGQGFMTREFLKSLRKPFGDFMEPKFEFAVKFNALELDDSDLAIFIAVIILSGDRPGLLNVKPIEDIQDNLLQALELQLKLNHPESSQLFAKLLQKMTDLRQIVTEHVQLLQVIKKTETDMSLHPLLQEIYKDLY
Outline: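 Following 5 h plating at 37C, PPARg-bla HEK293H cells receive compound or DMSO for 17 h; fluorescence intensity is recorded after LiveBLAzer B/G loading for 1 h at room temperature.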

[3] = qHTS assay for small molecule agonists of the antioxidant response element (ARE) signaling pathway (AID 743202; active = well fitted activation curve with a large enough effect in the signal ratio in the repeat runs, not every such curve was filed as active; the % refers to the signal ratio; note: potency is the fitted concentration of half-maximal effect)
Outline: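 Quantitative high-throughput format in HepG2 cells bearing an integrated ARE-beta-lactamase reporter. Compound exposure lasted 16 h at 37 C, and fluorescence was read 2 h after adding LiveBLAzer B/G substrate at room temperature.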

[4] = qHTS assay for small molecule agonists of the antioxidant response element (ARE) signaling pathway - cell viability counter screen (AID 743203; calls by dose curve; note: nearly all actives have a fitted effect of over 55% in size)
Outline: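 Compounds in DMSO were pinned onto ARE-bla HepG2 cells plated 5 hrs earlier at 2,000 cells/well. Sixteen hours later at 37C/5% CO2, CellTiter-Glo was added and luminescence measured after 30 min at room temperature.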

[5] = qHTS assay for small molecule activators of the heat shock response signaling pathway - cell viability counter screen (AID 743209); note: nearly all actives have a fitted effect of over 50% in size
Outline: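 Counter screen for cytotoxicity in HeLa HSE-bla reporter cells. Treatment was 5 h at 37 C; viability was detected by luminescent ATP assay (CellTiter-Glo) in the same wells as the beta-lactamase read.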

[6] = qHTS assay for small molecule activators of the heat shock response signaling pathway (AID 743210; active = well fitted activation curve with a large enough effect in the signal ratio in the repeat runs, with a control signal flat, not every such curve was filed as active; the % refers to the signal ratio;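 note: HeLa cells with beta-lactamase reporter driven by heat shock elements; series mostly up to about 63 µM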)
Outline: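 HeLa HSE-bla cells, overnight plating; cpd in DMSO 5 h, 37 C; LiveBLAzer B/G FRET substrate 2.5 h RT; fluorescence intensity read.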

[7] = qHTS assay to identify small molecule agonists of the peroxisome proliferator-activated receptor delta (PPARd) signaling pathway - cell viability counter screen (AID 743211); note: nearly all actives have a fitted effect of over 55% in size; note: potency is the fitted concentration of half-maximal effect
Outline: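 Tox21 library compounds, delivered in DMSO, were incubated 17 h with PPARd-bla HEK293H cells; cytotoxicity was taken from CellTiter-Glo luminescence read 30 min after reagent addition.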

[8] = biological target: Peroxisome proliferator-activated receptor delta (Homo sapiens) (UniProt Q03181); test: qHTS assay to identify small molecule agonists of the peroxisome proliferator-activated receptor delta (PPARd) signaling pathway (AID 743212; calls by dose curve)
Peroxisome proliferator-activated receptor delta (Homo sapiens), sequence (Q03181 whole entry, looked up): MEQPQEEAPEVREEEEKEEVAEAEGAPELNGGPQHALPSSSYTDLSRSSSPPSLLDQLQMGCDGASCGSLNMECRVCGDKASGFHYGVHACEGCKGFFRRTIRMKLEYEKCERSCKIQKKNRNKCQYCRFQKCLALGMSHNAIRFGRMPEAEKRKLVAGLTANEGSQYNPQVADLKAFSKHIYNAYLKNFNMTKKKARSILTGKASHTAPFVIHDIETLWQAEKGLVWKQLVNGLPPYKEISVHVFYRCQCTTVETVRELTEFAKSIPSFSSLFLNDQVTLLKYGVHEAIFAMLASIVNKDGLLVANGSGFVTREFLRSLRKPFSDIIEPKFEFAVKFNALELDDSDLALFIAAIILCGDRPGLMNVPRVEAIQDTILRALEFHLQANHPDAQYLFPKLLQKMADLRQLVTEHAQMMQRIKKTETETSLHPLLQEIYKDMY
Outline: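 HEK293H PPARd-bla cells; 5 h preincubation 37 C/5% CO2; compound (DMSO) 37 C; LiveBLAzer B/G FRET substrate 2 h RT; fluorescence intensity.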

[9] = biological target: Peroxisome proliferator-activated receptor delta (Homo sapiens) (UniProt Q03181); test: qHTS assay to identify small molecule antagonists of the peroxisome proliferator-activated receptor delta (PPARd) signaling pathway (AID 743215; active = well fitted inhibition curve with a large enough effect in the signal ratio in the repeat runs, not every such curve was filed as active; the % refers to the signal ratio;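 note: cells stimulated with agonist L165041 at 300 nM final during compound exposure; series mostly up to about 62 µM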)
Outline: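 With L165041 present at 300 nM final, compounds were incubated 17 h at 37 C on PPARd UAS-bla HEK293H cells. A FRET-based beta-lactamase substrate was then applied for 2 h at room temperature and fluorescence intensity recorded.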

[10] = qHTS assay to identify small molecule agonists of the farnesoid-X-receptor (FXR) signaling pathway - cell viability counter screen (AID 743218); note: nearly all actives have a fitted effect of over 45% in size; note: potency is the fitted concentration of half-maximal effect
Outline: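 After 16 h at 37 C with test compounds, FXR-bla HEK 293T cells were given LiveBLAzer B/G substrate for 2 h at RT and then CellTiter-Glo; luminescence was taken after 30 min.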

[11] = qHTS assay to identify small molecule antagonists of the farnesoid-X-receptor (FXR) signaling pathway - cell viability counter screen (AID 743221; active = well fitted cell-killing curve with a large enough effect in the repeat runs, not every such curve was filed as active; note: nearly all actives have a fitted effect of over 50% in size)
Outline: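 Cytotoxicity is taken from ATP luminescence (CellTiter-Glo, 30 min, room temperature) in FXR-bla HEK 293T cells previously incubated 16 h at 37 C with compound and chenodeoxycholic acid at 50 uM final.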

[12] = qHTS assay to identify small molecule agonists of the vitamin D receptor (VDR) signaling pathway - cell viability counter screen (AID 743224); note: series mostly up to about 63 µM; nearly all actives have a fitted effect of over 50% in size
Outline: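 Here cell health was gauged by luminescent ATP detection (CellTiter-Glo, 30 min RT) in VDR-bla cells that had been incubated with test compounds for 16 h at 37C and 5% CO2.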

[13] = qHTS assay to identify small molecule antagonists of the vitamin D receptor (VDR) signaling pathway - cell viability counter screen (AID 743225); note: nearly all actives have a fitted effect of over 50% in size
Outline: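 Same-well multiplex: following 16 h treatment of HEK 293T cells carrying a UAS-driven beta-lactamase reporter with compound and agonist (3 nM final), and a 2 h FRET substrate step, CellTiter-Glo was added and luminescence read after 30 min.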

[14] = qHTS assay to identify small molecule antagonists of the peroxisome proliferator-activated receptor gamma (PPARg) signaling pathway - cell viability counter screen (AID 743194); note: nearly all actives have a fitted effect of over 55% in size; note: potency is the fitted concentration of half-maximal effect
Outline: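 Viability was measured as CellTiter-Glo luminescence in GeneBLAzer PPARg UAS-bla HEK293H cells. These cells had been exposed 17 h at 37 C to compounds together with rosiglitazone at 50 nM final, with the beta-lactamase readout taken in the same wells.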

[15] = biological target: Bile acid receptor (Homo sapiens) (UniProt Q96RI1); test: qHTS assay to identify small molecule antagonists of the farnesoid-X-receptor (FXR) signaling pathway (AID 743217; active = well fitted inhibition curve with a large enough effect in the signal ratio in the repeat runs, not every such curve was filed as active; the % refers to the signal ratio)
Bile acid receptor (Homo sapiens), sequence (Q96RI1 whole entry, looked up): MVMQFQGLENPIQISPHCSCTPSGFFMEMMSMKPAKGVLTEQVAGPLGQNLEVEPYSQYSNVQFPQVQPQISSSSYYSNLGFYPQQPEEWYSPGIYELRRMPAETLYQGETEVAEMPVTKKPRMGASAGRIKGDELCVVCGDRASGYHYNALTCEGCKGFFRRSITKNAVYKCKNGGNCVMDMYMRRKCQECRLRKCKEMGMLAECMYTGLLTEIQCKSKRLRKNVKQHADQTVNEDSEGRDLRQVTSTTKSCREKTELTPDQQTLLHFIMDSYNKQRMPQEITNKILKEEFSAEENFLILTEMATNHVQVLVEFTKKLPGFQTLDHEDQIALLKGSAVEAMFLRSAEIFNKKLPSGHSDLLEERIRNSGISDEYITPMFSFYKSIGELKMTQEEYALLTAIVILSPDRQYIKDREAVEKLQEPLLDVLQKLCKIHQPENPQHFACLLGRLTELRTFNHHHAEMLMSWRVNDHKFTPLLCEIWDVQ
Outline: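 In this cell-based antagonist screen, inhibition of CDCA-driven (50 uM final) UAS-beta-lactamase expression in HEK 293T cells was measured by FRET fluorescence following 16 h compound exposure at 37 °C.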

[16] = biological target: Bile acid receptor (Homo sapiens) (UniProt Q96RI1); test: qHTS assay to identify small molecule agonists of the farnesoid-X-receptor (FXR) signaling pathway (AID 743220; active = well fitted activation curve with a large enough effect in the signal ratio in the repeat runs, not every such curve was filed as active; the % refers to the signal ratio)
Outline: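 Beta-lactamase reporter under UAS control in GeneBLAzer FXR HEK 293T cells (5000/well) measured with LiveBLAzer FRET substrate after 2 h at room temperature. Compound exposure lasted 16 h at 37C.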

[17] = biological target: Vitamin D3 receptor (Homo sapiens) (UniProt P11473); test: qHTS assay to identify small molecule agonists of the vitamin D receptor (VDR) signaling pathway (AID 743222; calls by dose curve)
Vitamin D3 receptor (Homo sapiens), sequence (P11473 whole entry, looked up): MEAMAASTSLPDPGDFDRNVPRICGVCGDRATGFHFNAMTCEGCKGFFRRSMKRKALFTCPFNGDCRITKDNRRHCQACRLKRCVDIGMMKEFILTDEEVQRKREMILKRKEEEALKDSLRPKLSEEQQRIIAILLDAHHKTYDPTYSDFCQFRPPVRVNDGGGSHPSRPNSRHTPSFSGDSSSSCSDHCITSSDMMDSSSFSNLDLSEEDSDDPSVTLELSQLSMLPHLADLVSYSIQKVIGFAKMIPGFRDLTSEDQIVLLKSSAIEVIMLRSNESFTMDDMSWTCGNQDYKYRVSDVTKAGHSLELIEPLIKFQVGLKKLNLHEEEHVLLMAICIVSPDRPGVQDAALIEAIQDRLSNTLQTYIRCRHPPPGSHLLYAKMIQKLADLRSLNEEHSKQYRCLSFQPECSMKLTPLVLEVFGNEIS
Outline: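 VDR-bla cells were seeded, left 4 h, treated with compounds in DMSO for 16 h, incubated 2 h at RT with B/G FRET substrate, and read for fluorescence.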

[18] = qHTS assay to identify small molecule antagonists of the peroxisome proliferator-activated receptor delta (PPARd) signaling pathway - cell viability counter screen (AID 743213); note: nearly all actives have a fitted effect of over 50% in size; note: potency is the fitted concentration of half-maximal effect
Outline: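 PPARd-bla HEK293H cells (3000/well) got compound plus 300 nM L165041 agonist for 17 h at 37 C. Viability in the same wells came from CellTiter-Glo luminescence after 30 min at room temperature.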

[19] = biological target: Vitamin D3 receptor (Homo sapiens) (UniProt P11473); test: qHTS assay to identify small molecule antagonists of the vitamin D receptor (VDR) signaling pathway (AID 743223; active = well fitted inhibition curve with a large enough effect in the signal ratio in the repeat runs, not every such curve was filed as active; the % refers to the signal ratio; note: potency is the fitted concentration of half-maximal effect)
Outline: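 Quantitative HTS in VDR-bla reporter cells stimulated with 1alpha,25-dihydroxyvitamin D3, 3 nM final. Compound exposure 16 h, 37C, 5% CO2. Read-out: beta-lactamase FRET substrate fluorescence, 2 h RT.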

[20] = biological target: Peroxisome proliferator-activated receptor gamma (Homo sapiens) (UniProt P37231); test: qHTS assay to identify small molecule antagonists of the peroxisome proliferator-activated receptor gamma (PPARg) signaling pathway (AID 743191; calls by dose curve; note: nearly all actives have a fitted effect of over 30% in size; note: potency is the fitted concentration of half-maximal effect)
Outline: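 Beta-lactamase reporter under UAS control in HEK293H PPARg-bla cells; compound treatment 17 h at 37C. Read-out: fluorescence intensity after 1 h room-temperature incubation with LiveBLAzer B/G FRET substrate.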

Row | Structure (SMILES) | Potency [1] | Potency [2] | Potency [3] | Potency [4] | Potency [5] | outcome [6] | Potency [7] | outcome [8] | outcome [9] | Potency [10] | Potency [11] | Potency [12] | Potency [13] | Potency [14] | outcome [15] | outcome [16] | outcome [17] | Potency [18] | Potency [19] | Potency [20]
1 | OC(CCN1CCCCC1)(c1ccccc1)C1CCCCC1 (centres undefined) | inactive | inactive | inactive | inactive | inactive | inactive | inactive | inactive | inactive | inactive | inactive | inactive | inactive |  |  |  |  |  |  | 
2 | O=C(O)C(c1ccc(Cl)cc1)c1ccc(Cl)cc1 | inactive |  | inactive | inactive | inactive |  | inactive |  |  | inactive | inactive | inactive |  | inactive | inactive | inactive | inactive |  |  | 
3 | CC1(C)[C@H]2CC[C@]1(C)[C@H](O)C2 | inactive |  | inactive | inactive | inactive | inactive | inactive | inactive |  | inactive | inactive | inactive | inactive | inactive |  |  |  | inactive |  | 
4 | CN1CCC(=C2c3ccccc3C=Cc3ccccc32)CC1 | inactive | inactive | inactive | inactive | inactive | inactive |  |  |  |  | inactive | inactive | inactive |  |  | inactive | inactive |  | inactive | 
5 | Cc1ccc2c(ccc3ccccc32)c1 | inactive | inactive | inactive | inactive | inactive | inactive | inactive | inactive | inactive | inactive |  |  | inactive |  |  | inactive | inactive | inactive | inactive | 
6 | CC(=O)CC(=O)c1ccccc1 | inactive |  | inactive | inactive | inactive | inactive | inactive | inactive | inactive | inactive | inactive | inactive | inactive | inactive |  |  | inactive | inactive | inactive | inactive
7 | C[C@H](CCC(=O)O)[C@H]1CC[C@H]2[C@@H]3[C@H](O)C[C@@H]4C[C@H](O)CC[C@]4(C)[C@H]3CC[C@]12C | inactive | inactive |  | inactive | inactive |  | inactive |  |  | inactive | inactive | inactive |  | inactive |  |  |  |  |  | 
8 | O=C(Nc1ccccc1)OCC(CN1CCCCC1)OC(=O)Nc1ccccc1 (centres undefined) | inactive |  |  | inactive | inactive | inactive | 26.6 µM (active) |  |  |  | inactive |  | inactive | inactive |  | inactive | inactive | 26.6 µM (active) |  | 16.8 µM (active)
9 | CC(C(=O)O)c1ccc(C(=O)c2ccccc2)s1 (centres undefined) | inactive |  | inactive | inactive | inactive | inactive | inactive | inactive | inactive | inactive | inactive | inactive | inactive | inactive | inactive | inactive | inactive | inactive | inactive | inactive
10 | O=C(O)Cc1sc(-c2ccccc2)nc1-c1ccc(Cl)cc1 | inactive |  | inactive | inactive |  | inactive | inactive |  | inactive | inactive | inactive | inactive | inactive | inactive | inactive | inactive |  | inactive | inactive | 
11 | O=S1(=O)N=C(O)c2ccccc21 | inactive |  | inactive | inactive | inactive |  | inactive |  |  | inactive | inactive | inactive | inactive | inactive |  |  |  | inactive |  | 
12 | CCCCOC(=O)/C=C\C(=O)OCCCC | inactive | inactive |  | inactive | inactive |  | inactive |  |  | inactive | inactive | inactive | inactive | inactive |  | inactive | inactive |  | inactive | 
13 | CC(=O)c1ccc2c(c1)[C@H](NC(=O)c1ccc(F)cc1)[C@@H](O)C(C)(C)O2 | inactive | inactive |  | inactive |  | inactive | inactive | inactive | inactive | inactive | inactive | inactive | inactive | inactive |  |  | inactive | inactive |  | 
14 | O=C(c1ccccc1)c1ccc2n1CCC2C(=O)O (centres undefined) | inactive |  | inactive | inactive | inactive |  | inactive |  |  | inactive | inactive | inactive |  | inactive |  |  |  | inactive |  | inactive
15 | NC(=S)N/N=C/c1cccnc1 | inactive | inactive | inactive | inactive | inactive | inactive | inactive | inactive | inactive | inactive | inactive | inactive |  |  |  |  | inactive |  | inactive | 
16 | COc1ccc2[nH]c(S(=O)Cc3ncc(C)c(OC)c3C)nc2n1 (centres undefined) | inactive |  | 10.6 µM (active) | inactive | inactive | inactive | inactive | inactive | inactive | inactive | inactive | inactive | inactive | inactive |  |  | inactive | inactive | inactive | 
17 | C#CCOC(=O)[C@@H](C)Oc1ccc(Oc2ncc(Cl)cc2F)cc1 | inactive | inactive |  | inactive | inactive |  | inactive | inactive | inactive | inactive |  | inactive | inactive | inactive | inactive | inactive | inactive | inactive | inactive | 
18 | CC1CCc2cc(F)cc3c(=O)c(C(=O)O)cn1c23 (centres undefined) | inactive |  | inactive | inactive | inactive | inactive | inactive |  |  | inactive | inactive | inactive |  | inactive | inactive | inactive |  |  |  | 
19 | CN(c1nccc(=O)[nH]1)C1CCN(c2nc3ccccc3n2Cc2ccc(F)cc2)CC1 | inactive | inactive |  | inactive | inactive |  |  |  |  | inactive |  | inactive | inactive | inactive |  |  | inactive |  |  | 
20 | Cc1ccccn1 | inactive |  | inactive | inactive | inactive | inactive | inactive |  |  | inactive | inactive | inactive | inactive | inactive | inactive | inactive | inactive |  | inactive | 
21 | CN(C)CCCNCCCN | inactive | inactive |  | inactive | inactive | inactive | inactive |  | inactive | inactive | inactive | inactive | inactive |  | inactive | inactive | inactive |  | inactive | 
22 | Oc1ccc(C(O)CNCCCCCCNCC(O)c2ccc(O)c(O)c2)cc1O (centres undefined) |  |  |  | inactive | inactive |  | inactive | inactive |  | inactive |  | inactive | inactive | inactive |  |  | inactive | inactive | inactive | inactive
23 | CCN(CC)CCOc1ccc2c(c1)C(=O)c1cc(OCCN(CC)CC)ccc1-2 |  | inactive |  | inactive | inactive |  |  | inactive |  | 21.1 µM (active) |  |  |  | 29.8 µM (active) |  |  | inactive |  | 21.3 µM (active) | inactive
24 | NC1CCN(c2nc3c(cc2F)c(=O)c(C(=O)O)cn3-c2ccc(F)cc2F)C1 (centres undefined) |  |  | 26.6 µM (active) | inactive | inactive |  | inactive |  |  | inactive | inactive | inactive | inactive | inactive |  |  |  | inactive |  | 
